aSyn UTR inh = MLPCN primary screen, SNCA 5' untranslated region; alpha-synuclein 5'UTR reporter, inhibitor activity; inhibition, % (tested at 7.5 µM); AID 1813; 300,000 compounds, 0.82% hits; in the data active = inhibition above about 60%;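 also: H4 neuroglioblastoma cells stably carrying SNCA 5'UTR luciferase fusion; 0% = DMSO wells and 100% = positive control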
A1 inh = inhibitors of the anti-apoptotic protein A1, read as caspase activation. AID 2462. caspase activation, % (test concentration not listed). 330,000 compounds, 0.066% hits. MEF A1-2A-BIM cells, Caspase-Glo 3/7 luminescence, 3 h; percent of clofoctol response, vehicle zero;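 active = over half of replicate activation scores above 10%, or exactly half above 10 with the replicate mean above 10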
CSC inhib = cancer stem cell inhibition | cancer stem cell-like cells viability, luminescence | inhibition, % at 7.5 µM | 300,000 compounds, 1.1% hits; in the data active = inhibition above about 75%; tested in HMLE shEcad cells
Mdm2-MdmX inh = inhibitors of human Mdm2/MdmX interaction; O15151+Q00987; SaOS-2 split-luciferase Mdm2/MdmX complementation, luminescence; inhibition, % at 8 µM; 330,000 compounds, 3% hits; AID 485346;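 active = inhibition of at least 50% at 8 µM in the primary screen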
Beta cell apopt = beta cell apoptosis inhibition; protection from apoptosis, % (no concentration beside the values); 300,000 compounds, 0.8% hits; INS-1E cytokine-induced death, ATP luminescence, 48 h; percent of positive-control rescue, neutral wells zero; AID 435005;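 active = Every replicate reaches about 75%, or at least half do and their mean reaches it too, limit read from the data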;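 also: 0% = cytokine-treated negative control wells and 100% = positive control rescue; higher means more ATP so stronger rescue from cytokine killing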
Mdm2-MdmX conf = human Mdm2/MdmX binding inhibition, confirmed; luminescent assay; shares compounds with Mdm2-MdmX inh; 10,000 compounds, 55% hits; AID 489028; inhibition, % at 8 µM; in the data active = inhibition above about 40%
Full FLuc ctr = full-length luciferase inhibition in Mdm2/MdmX counter-screen. shares compounds with Mdm2-MdmX inh. SaOS-2 full-length luciferase counterscreen, luminescence. inhibition, % at 8 µM. 6,200 compounds, 77% hits. AID 504607;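 active = mean inhibition at 8 µM reaching about 37%, which flags the compound as non-specific, limit read from the data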;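 also: p53-null SaOS-2 cells with luciferase driven by a doxycycline-inducible promoter; compound on cells about two nights before reading with doxycycline added after day one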
Active calls of the source: *; ? = inconclusive; nt = not tested or not shown. The list is not random: actives were taken first. Their share in the collection is about 4.1%.

SMILES | aSyn UTR inh | A1 inh | CSC inhib | Mdm2-MdmX inh | Beta cell apopt | Mdm2-MdmX conf | Full FLuc ctr
CC(=O)CC1OC(=O)C(Br)=C1NCc1ccccc1 (centres undefined) | 1 | -1 | 41 | 67* | -5 | 48* | 5
O=C(Cn1c2ccccc2c(=O)c2ccccc21)N/N=C/c1cc([N+](=O)[O-])ccc1N1CCCCCC1 | -21 | -1 | -3 | 97* | 16 | 13 | nt
Cc1ccc(O)c(C(=O)c2cc(C#N)c(=O)n(-c3nccs3)c2)c1 | -1 | 0 | 61 | 55* | -7 | 32 | nt
O=C(NCCO)C(=O)NCC1OCCCN1S(=O)(=O)c1cc(F)ccc1F (centres undefined) | -12 | 0 | -12 | 10 | -2 | nt | nt
O=C(NCc1ccccn1)c1cccc(S(=O)(=O)NCc2ccccc2)c1 | 3 | 0 | -6 | -7 | nt | nt | nt
CCN1C(=O)[C@H]2[C@@H](c3ccc(-c4ccccc4)c(OC)c3)N[C@@](Cc3ccccc3)(C(=O)OC)[C@H]2C1=O | 34 | 0 | 5 | 33 | 5 | nt | nt
O=C(Cc1ccc(Cl)cc1)Nc1ccc2oc(-c3ccncc3)nc2c1 | 4 | 0 | 24 | 55* | 7 | 21 | nt
Cc1csc2nc(O)c(C(=O)NCCCc3ccccc3)c(=O)n12 | -19 | 0 | -3 | 61* | nt | 70* | 21
CC1CCN(S(=O)(=O)CCNC(=O)c2ccc3c(c2)OCO3)CC1 | -2 | 0 | nt | -3 | -2 | nt | nt
Brc1ccc(C2Nc3cccc4cccc(c34)N2)s1 | nt | 0 | 4 | nt | -2 | nt | nt
COC(=O)/C(=C\Nc1ccc(Cl)c2ccccc12)c1ncc(C(F)(F)F)cc1Cl | -27 | 0 | -2 | 59* | 0 | 4 | nt
O=C1CN(C(=O)COC(=O)CCC(=O)c2ccc(F)cc2)c2ccccc2N1 | nt | 1 | 0 | -4 | 2 | nt | nt
COc1cccc(OC)c1C(=O)Nc1cc(C)nn1-c1nc2ccccc2[nH]1 | -37 | -1 | 50 | 77* | 31 | 54* | 63*
Nn1c(SCC(=O)NC2CCCCC2)nnc1-c1ccccc1F | nt | 1 | -17 | -7 | 6 | nt | nt
Cn1nnnc1Sc1ncnc2scc(-c3cccc4c3sc3ccccc34)c12 | nt | ? | 111* | 100* | 3 | 67* | 48*
O=C(O)C(Cc1cn[nH]n1)=NO | 22 | 0 | -5 | -23 | -5 | nt | nt
Cc1ccc(S(=O)(=O)CCC(=O)Nc2nnc(-c3ccc(F)cc3)o2)cc1 | 1 | -1 | 3 | 16 | -14 | nt | nt
Cc1ccc2[nH]c3c(=O)n(CC(=O)Nc4ccccc4N4CCN(C)CC4)ncc3c2c1 | 9 | 1 | -13 | 61* | -9 | 18 | nt
CC1CCCC(NC(=O)CSc2n[nH]c(=O)n2Cc2ccccc2)C1C (centres undefined) | nt | 0 | 10 | 7 | 4 | nt | nt
O=C(NC(O)C(=O)c1ccc(F)cc1)c1ccc(F)cc1 (centres undefined) | -5 | 0 | -14 | 19 | nt | nt | nt
O=C(CCl)N(C1CCCC1)C1CCS(=O)(=O)C1 (centres undefined) | -49 | 0 | -2 | 87* | -10 | 72* | 55*
COc1ccc(-c2nnc(SCC(=O)NC(=O)Cc3ccccc3)n2C)cc1 | nt | -1 | nt | -15 | -1 | nt | nt
CCC1CSC(Nc2ccc(C(=O)/C=C/c3ccc(Oc4ccccc4)cc3)cc2)=N1 (centres undefined) | -88 | -1 | 56 | 55* | 56 | 26 | nt
O=C1C=C(/C=C/c2ccccc2)C[C@@H](c2ccc(F)cc2)C1 | nt | 0 | 9 | -14 | -5 | nt | nt
O=Nc1c(O)n(Cc2c(Cl)cccc2Cl)c2ccccc12 | -5 | 1 | -6 | 52* | -10 | 33 | nt
SMILES | aSyn UTR inh | A1 inh | CSC inhib | Mdm2-MdmX inh | Beta cell apopt | Mdm2-MdmX conf | Full FLuc ctr
O=C1CCCN1CCCN1CC(C(=O)N(CCO)Cc2ccccc2)CCC1=O (centres undefined) | -9 | 0 | -5 | -1 | -2 | nt | nt
Nc1nc2ccccc2n1/N=C/c1ccc([N+](=O)[O-])s1 | 83* | -4 | 5 | 56* | 108* | 47* | 48*
Cc1nc([N+](=O)[O-])cn1CC(=O)c1ccc(Br)cc1 | 1 | 0 | -9 | 14 | -8 | nt | nt
CC(C)=CCC/C(C)=C/CNC(=O)C[C@H]1C[C@H](C(=O)N2CCCCC2)[C@@]2(C)c3[nH]c4cc(CCC(=O)N(C)C)ccc4c3CCN2C1=O | nt | nt | nt | 39 | nt | nt | nt
CCN1C=CC(=C2C(=O)c3ccccc3C2=O)C=C1 | 96* | -1 | -6 | 72* | 21 | 78* | 37*
CCc1nc(N)nc(N)c1-c1ccc(Cl)cc1 | 85* | nt | nt | 51* | nt | 17 | nt
O=[N+]([O-])c1ccc(/C=N/NC(=S)Nc2ccc(Cl)cc2Cl)s1 | 51 | -1 | 124* | 63* | 25 | 70* | 52*
O=c1c2cc(Cl)cc(Cl)c2nc2n1CCC2 | 12 | 0 | -9 | 6 | -5 | nt | nt
O=C(NCc1ccccc1)c1ccccc1NC(=O)C1CCCCC1 | -2 | 0 | 5 | -3 | -12 | nt | nt
CC1(NC(=O)CSc2nnc(-c3c[nH]c4ccccc34)n2C2CC2)CCS(=O)(=O)C1 (centres undefined) | nt | -1 | -10 | 8 | -5 | nt | nt
CCOc1ccc(CCNS(=O)(=O)c2cc3c(cc2C)NC(=O)CO3)cc1OCC | 2 | 0 | 3 | -12 | -2 | nt | nt
CCCCCCc1c(C)c2ccc(OCC(=O)N[C@@H](Cc3ccccc3)C(=O)O)cc2oc1=O | 14 | 0 | -1 | 5 | -6 | nt | nt
CC(/C=N/NC(=O)c1cc(-c2ccncc2)nc2ccccc12)=C\c1ccco1 | 86* | 0 | nt | 63* | 13 | 62* | 97*
N#Cc1ccc(CN2CCN(C(=O)Cn3nc(C(N)=O)c4ccccc4c3=O)CC2)cc1 | 16 | 0 | -5 | -12 | 1 | nt | nt
CCC(=O)NC(C)c1cc(Cl)c2cccnc2c1O (centres undefined) | nt | 1 | -4 | 39 | -7 | nt | nt
O=C(C[C@H]1C[C@H](C(=O)N2CCCCC2)[C@@]2(CCc3ccccc3)c3[nH]c4ccc(Cl)cc4c3CCN2C1=O)NCCCn1ccnc1 | nt | nt | nt | 49 | nt | nt | nt
CN(C)CCn1c2ccccc2c2nc3ccc([N+](=O)[O-])cc3cc21 | 104* | -1 | ? | 100* | 59 | 84* | 60*
CCCN1CCN(C(=S)Nc2ccc3nc(N4CCN(CC)CC4)cc(C)c3c2)CC1 | -43 | 1 | 30 | 50* | -8 | 43* | 46*
CCn1c(SCC(=O)Nc2nc(-c3ccccc3)cs2)nc2c1c(=O)n(C)c(=O)n2C | 22 | 0 | -4 | 64* | 3 | 8 | nt
C/C(=N/NC(=O)CCC(=O)Nc1ccc(Br)cc1)c1ccc(Br)cc1 | 13 | 0 | -2 | 51* | -4 | 7 | nt
